# Screening data (PubChem)
# This is a sample that favours compounds with a hit; in the whole collection about 7.5% have one here.
# HCMV inh: blocks human cytomegalovirus replication; HFF cells, HCMV-luciferase reporter, 72 h; hits give low values; activity change, negative = inhibition, % at 57.5 µM; actives 4.5% (n = 410,000); in the data active = activity change below about -60%; inconclusive = no clear call, values can overlap the other calls; inactive = above about -39%
#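 Inhibition of viral replication was scored as loss of reporter luminescence in HFFs infected with HCMV-luciferase (MOI 1 PFU/cell) for 72 h; compounds tested at 2 doses, normalized to buffer and Salinomycin controls.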
# HCV inh: inhibitors of hepatitis C virus infection; Huh7.5.1 HCVcc-Cre infection, luciferase reporter, 44 h; Potency, µM (titrated, usually from 41.8 µM), for the others: top-dose activity change, negative = inhibition, actives largely listed as inhibitors; actives 3.4% (n = 340,000); AID 651820; also: potency is read from the fitted curve at half-maximal effect
#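 Cells (1,000/well) were plated 4 h before compound, then infected with HCVcc-Cre virus (~0.5 moi). After 44 h further culture, infection was read as luciferase luminescence following a 15 min substrate incubation at room temperature.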
# Giardia FBPA inh: blocks Giardia fructose-bisphosphate aldolase activity. A8B2U2. purified Giardia FBPA. Potency, µM (top dose mostly 59.6 µM), inactives show top-dose activity, negative = inhibition, hits mostly inhibitors. actives 0.71% (n = 290,000); also: potency is read from the fitted curve at half-maximal effect; nearly all actives have a fitted effect of over 55% in size
# Target sequence (A8B2U2 whole entry, looked up): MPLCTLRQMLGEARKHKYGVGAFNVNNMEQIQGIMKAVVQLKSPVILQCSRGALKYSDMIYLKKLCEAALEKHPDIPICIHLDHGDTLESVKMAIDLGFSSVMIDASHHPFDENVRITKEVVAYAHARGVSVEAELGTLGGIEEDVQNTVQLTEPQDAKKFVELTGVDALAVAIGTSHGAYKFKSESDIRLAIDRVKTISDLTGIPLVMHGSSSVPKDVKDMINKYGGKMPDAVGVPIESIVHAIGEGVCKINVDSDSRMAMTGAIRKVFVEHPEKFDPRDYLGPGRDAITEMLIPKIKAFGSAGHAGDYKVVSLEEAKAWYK
#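 Giardia FBPA (40 nM reagent) was preincubated 10 min at RT with compound (up to 57.5 uM final), then substrate plus GAPDH/TPI/NAD/arsenate coupling system with diaphorase/resazurin was added; resorufin fluorescence (525/598 nm) was read after 20 min.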
# FMDV inh: antivirals against foot and mouth disease virus | actives 1.2% (n = 410,000) | Potency, µM (highest dose often 57.9 µM), inactives show top-dose activity change, negative = inhibition, most hits filed as inhibitors | AID 1159524 | FMDV antiviral cell-based qHTS; calls by dose curve; tested in HEK293T cells; also: read-out not given here; potency is read from the fitted curve at half-maximal effect; nearly all actives have a fitted effect of over 45% in size
# Vaccinia mCherry: inhibitors of vaccinia virus infection (mCherry reporter signal); actives 0.63% (n = 310,000); Potency, µM (top dose mostly 36.5 µM), for the others: at the top dose activity change, negative = inhibition, hits mostly inhibitors; Vaccinia virus mCherry reporter infection, fluorescence; calls by dose curve; tested in A549 cells; also: potency is read from the fitted curve at half-maximal effect; nearly all actives have a fitted effect of over 35% in size
# Vaccinia Venus: inhibitors of vaccinia virus (Venus reporter); Vaccinia virus Venus reporter expression, fluorescence; actives 0.46% (n = 330,000); Potency, µM (doses to about 36.5 µM), for the others: at the top dose activity change, negative = inhibition, hits mostly inhibitors; calls by dose curve; tested in A549 cells; also: potency is read from the fitted curve at half-maximal effect; nearly all actives have a fitted effect of over 30% in size
# Starred values were filed as active, the others as inactive; i = inactive; ? = inconclusive; / = not tested or not shown; [ ] = remark or other dose. Unless noted, calls follow the shape of the dose curve; as a rule, active = well fitted curve in the direction sought with a large enough effect; inconclusive = small, poorly fitted or top-dose-only effect, or another doubt; inactive = no such curve, though single readings can be large; an effect the other way counts as inactive or inconclusive. % is scaled to controls: 0 for no effect and ±100 for the full control effect.
SMILES,HCMV inh,HCV inh,Giardia FBPA inh,FMDV inh,Vaccinia mCherry,Vaccinia Venus
CC(C)Oc1ccc(CNC(=O)C2CCN(Cc3cc4ccccc4n3Cc3ccccc3)CC2)cc1,4,/,/,-14%,-26%,-23%
COc1ccc2[nH]c3c(c2c1)CC(C)NC3=O (stereo not given),-75*,-27%,0%,10%,/,/
CC(C)C(=O)Nc1ncc(Cc2cccc(Cl)c2)s1,-69*,-9%,-6%,-20%,-14%,-17%
CCOc1ccc(N2C(=O)CN(CC(=O)OC)C2=S)cc1,-69*,11%,5%,14%,i,-8%
O=C(Nc1ccccc1N1CCOCC1)C1(c2ccc(Cl)cc2)CCC1,-66*,-29%,5%,?,0%,-14%
COc1ccc(N2CCN(c3ccc(N4C(=O)CC(C)C4=O)cc3[N+](=O)[O-])CC2)cc1 (stereo not given),-90*,-17%,2%,?,/,/
O=C(CSc1nnc(-c2cccc(Br)c2)o1)N1CCNC1=O,0,13%,/,45%,/,/
O=C(NC1CCCCCC1)C(=S)N1CCOCC1,10,12%,2%,-21%,3%,-5%
Cn1c(=O)c2c(nc(CO)n2C)n(C)c1=O,23,4%,0%,-2%,-24%,-14%
COc1ccc(-c2noc(CN(C)CCC3CCCCO3)n2)cc1 (stereo not given),-27,-11%,4%,-15%,-5%,-9%
CCOc1ccc(NC(=O)CN(C)C(=O)c2ccc3[nH]c4c(c3c2)CC(C)CC4)cc1OCC (stereo not given),/,0.56µM*,/,9%,-8%,-18%
C=CCOn1c(C)c(C(C)=O)c2c3nonc3ccc21,-81*,?,?,-29%,-9%,3%
O=C(NCc1cccnc1)c1cnn(-c2ncc3c(n2)-c2ccccc2CCC3)c1C1CC1,/,/,/,-14%,-16%,-9%
NC(=O)c1oc2ccccc2c1NC(=O)c1ccc(F)cc1,83,?,1%,-25%,3%,-20%
CCCNC(=O)C1(C)CCCN(Cc2ccccc2Cl)C1 (stereo not given),-77*,/,/,-2%,38%,-1%
COC(=O)c1ccc2nc(C3CCCCC3)c(Cc3cccc(Cl)c3)n2c1,-22,/,/,-13%,i,1%
CCOc1ccc(NC(=O)N(C2CCCCCC2)C2CCN(C(C)=O)CC2)cc1,-8,-2%,-14%,-1%,-21%,-1%
O=C(Nc1cccc(C(=O)Nc2ccc(Cl)cn2)c1)c1ccccc1,5,13µM*,5%,2%,/,/
CCc1cccc(NC(=O)Cn2c(=O)n(CC3CCC(C(=O)NC)CC3)c(=O)c3sccc32)c1 (stereo not given),-2,/,/,-9%,-10%,-16%
CCOC(=O)c1c(-c2ccccc2)oc2ccc(NS(=O)(=O)c3ccc(OC)cc3)cc12,-25,/,/,40%,?,-24%
COc1ccc(-n2cccc2C=O)cc1,12,3%,1%,-4%,-14%,-6%
C=C1N(C)c2cc([N+](=O)[O-])c(N)cc2C1(C)C,-4,?,4.5µM*,?,12%,-16%
CC1CCN(C(=O)c2ccc(CNS(=O)(=O)c3ccc(C(C)(C)C)cc3)cc2)CC1,-37,22µM*,/,-9%,/,/
COc1ccccc1NS(=O)(=O)c1ccc2oc(SCc3ccc(C#N)cc3)nc2c1,-84*,11µM*,0%,?,?,?
O=C(NCCCn1ccnc1)c1cc2nc(-c3ccc(Br)cc3)cc(C(F)(F)F)n2n1,-11,7.1µM*,1%,-1%,/,/
COCCn1c(C)cc(O)c(C(c2ccc(OC)cc2)N2CCN(c3ccccc3)CC2)c1=O (stereo not given),-12,/,/,-21%,-13%,-8%
Cn1cnc([N+](=O)[O-])c1Oc1ccc2ccccc2c1,23,?,-22%,18µM*,6.3µM*,7.9µM*
O=c1c2ccccc2c(C=Nc2cccc(O)c2)c(O)n1-c1ccc2c(c1)OCO2,-86*,-23%,1%,-33%,/,-15%
Clc1ccc(-c2c[n+](Cc3ccc(Br)cc3)c3n2CCCCC3)cc1,-68*,12%,7%,6%,-14%,-8%
O=C(N[C@H]1CC[C@@]23CCCN2C(=O)CCC[C@H]3[C@H]1Cc1ccccc1)c1ccccc1,6,/,/,/,/,/
